A selection: hits, their analogues and other compounds. The true share with any hit is near 5.7%.
FAS-TE inh – FAS thioesterase domain inhibitors, primary screen, biochemical, fluorescence intensity, uHTS; recombinant FAS-TE, OMFH fluorogenic substrate, fluorescence endpoint; inhibition, % at 15 µM; Fatty acid synthase (Homo sapiens), P49327; 360,000 compounds, 0.67% hits;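 active = compounds whose normalised, plate-corrected inhibition of enzyme fluorescence in the single-dose primary screen is 50% or more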
rCAG binder – binders of r(CAG) RNA repeats, primary screen, biochemical, fluorescence | inhibition, % at 3 µM | r(CAG) RNA repeat, TO-PRO-1 dye displacement fluorescence | 370,000 compounds, 1.3% hits;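 active = inhibition above the plate cutoff, the mean of all test compounds on that plate plus 3 SD, cut at about 35% in these data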;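 also: higher means more dye released from RNA so lower well fluorescence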
MPTP inh – mitochondrial permeability transition pore inhibitors, primary screen, biochemical, isolated mouse mitochondria, absorbance | Ca2+ swelling absorbance, 30 min | inhibition, % at 10 µM | 360,000 compounds, 1.4% hits | AID 602449, 2012;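 active = inhibition of 50% or more, scaled per plate between neutral and stimulator controls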
Myeloid diff 2 – induction of myeloid progenitor differentiation, primary screen, cell-based, flow cytometry, MLPCN library; ER-HoxA9 myeloid progenitors, lysozyme-GFP differentiation; AID 624256, 2012; calls only at 10 µM; 360,000 compounds, 1% hits;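 active = normalized GFP-positive differentiation at or above the plate's own cutoff, the solvent-only control mean plus 3 SD; inconclusive = no clear call, values can overlap the other calls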;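 also: cells exposed to compound for four days before flow analysis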
GRIN3A LBD mod – binders of NR3A ligand-binding domain, primary screen, biophysical, differential scanning fluorimetry, uHTS | AID 1259313, 2017 | NR3A LBD differential scanning fluorimetry, Tm shift; 0% = protein alone, 100% = glycine-bound protein | Glutamate receptor ionotropic, NMDA 3A (GRIN3A) ligand-binding domain | Tm shift relative to glycine control, % at 25 µM | 340,000 compounds, 2.5% hits;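 active = melting temperature shift of at least 10% of the positive control shift, at one fixed dose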
Of the large screens only hits and unclear results are named; the others gave an inactive call.

C/C=C/c1ccc(OCCCCOc2ccccc2C(C)=O)c(OC)c1	GRIN3A LBD mod 18
C[C@@H]1CN([C@@H](C)CO)C(=O)CCCn2cc(nn2)CO[C@H]1CN(C)C(=O)Nc1cccc(C(F)(F)F)c1	none (no result: FAS-TE inh, MPTP inh, Myeloid diff 2, GRIN3A LBD mod)
CC(=O)Nc1cccc(NC(=O)Nc2ccc(C(C)=O)cc2)c1	GRIN3A LBD mod 13
Fc1ccc(-c2c[nH]c(=S)n2Cc2ccccc2)cc1	none
Cc1cc(N2CCCC2)ccc1/C=N/n1cnnc1	Myeloid diff 2 active
CN(CC(=O)Nc1cccc(F)c1)C(=O)CN1C(=O)C2CC=CCC2C1=O (stereo not drawn)	none
Cc1ccc(CN2CC=CCS2(=O)=O)cc1	none (no result: FAS-TE inh, MPTP inh, Myeloid diff 2, GRIN3A LBD mod)
O=C(N/N=C/c1cccc2ccccc12)c1cc2ccccc2o1	GRIN3A LBD mod 18
COc1cccc([C@@H]2CC=C(C(=O)O)[C@H](c3ccc(C)cc3)N2S(=O)(=O)c2ccc(C)cc2)c1	none
C/C=C/c1ccc([C@H]2[C@@H](CN(CC(C)C)S(=O)(=O)c3ccccc3[N+](=O)[O-])N(C(=O)Nc3cccc(OC)c3)[C@H]2CO)cc1	none (no result: FAS-TE inh, MPTP inh, Myeloid diff 2, GRIN3A LBD mod)
C/C(=N\NC(=O)c1cc(-c2cccc([N+](=O)[O-])c2)n[nH]1)c1ccccc1O	GRIN3A LBD mod 25.7
O=S1(=O)N[C@@H](Cc2ccccc2)COc2cccc(N3CCCC3)c21	none (no result: FAS-TE inh, MPTP inh, Myeloid diff 2, GRIN3A LBD mod)
O=C(Nc1ccc(F)cc1F)Nc1sccc1-c1nc2ccccc2s1	GRIN3A LBD mod 21
CCOC(=O)C1=C(CC)Nc2ccccc2N=C1NC(=O)c1cc(S(=O)(=O)N(C)C)ccc1Cl	GRIN3A LBD mod 17
O=C(NCc1ccccc1)[C@H]1CCCN1C(=O)[C@H]1CCCN1C(=O)c1ccc(F)cc1F	none (no result: FAS-TE inh, MPTP inh, Myeloid diff 2, GRIN3A LBD mod)
COCCNC(=O)C(C)OC(=O)C1=Cc2ccccc2OC1 (stereo not drawn)	none
COC(=O)CC#C[C@H](C)[C@@H](NS(=O)(=O)c1ccc([N+](=O)[O-])cc1)C(C)(C)C	none (no result: FAS-TE inh, MPTP inh, Myeloid diff 2, GRIN3A LBD mod)
COc1cc(/C=C/C(=O)O)cc(OC)c1O	Myeloid diff 2 active
Cc1ccccc1NCCC(=O)Nc1ccc(Cl)cc1	GRIN3A LBD mod 14
Cc1ccccc1OCC(=O)Nc1ccc(S(=O)(=O)Nc2onc(C)c2C)cc1	none
Cc1cc(Cl)ccc1OCCCC(=O)OCC(=O)Nc1cccc(S(N)(=O)=O)c1	GRIN3A LBD mod 10.1
N#C/C(=C\c1ccc(N2CCOCC2)o1)c1nc2ccccc2[nH]1	Myeloid diff 2 active
COC(=O)C[C@@H]1C[C@H]2c3cc(NC(=O)Nc4ccccc4F)ccc3O[C@H]2[C@@H](CO)O1	none (no result: FAS-TE inh, MPTP inh, Myeloid diff 2, GRIN3A LBD mod)
COc1ccc(C(=O)Nc2ccc(NC(=O)c3cccc(OC)c3)cn2)cc1	GRIN3A LBD mod 38
COc1ccc(C(=O)Nc2ccc(NC(=O)c3cccs3)cn2)cc1	GRIN3A LBD mod 17
COc1cc(-c2nc3ccc(C)cn3c2Nc2ccc3c(c2)OCCO3)ccc1O	GRIN3A LBD mod 23
C=CCn1c(SCc2c(C)noc2C)nc2cc(C(=O)O)ccc2c1=O	none
CCc1ccc(CCNC(=O)OCCCN2CCC3(CCC(C)CC3)C2=O)cc1 (stereo not drawn)	none (no result: FAS-TE inh, MPTP inh, Myeloid diff 2, GRIN3A LBD mod)
O=C(NCCc1c[nH]c2ccccc12)c1ccc2[nH]c(=O)c(=O)[nH]c2c1	none
Cc1nnc(C)n1/N=C/c1ccc(-c2ccccc2Cl)o1	none
CCN1C(=O)[C@@H]2[C@@H]3CN(S(=O)(=O)c4ccc(C)cc4)[C@@H](c4cccc5ccccc45)[C@@H]3C(=O)C[C@@H]2C1=O	none (no result: GRIN3A LBD mod)
COc1ccc(Oc2cn[nH]c2-c2ccc(O)cc2O)cc1	GRIN3A LBD mod 15
Cc1ccc(C)c(OCc2ccc(C(=O)NN)o2)c1	Myeloid diff 2 active
O=C1/C(=C/c2ccc(Cl)cc2)NC(=S)N1Cc1cccnc1	none

Source: PubChem BioAssay
